Assay outcomes: PubChem BioAssay, National Center for Advancing Translational Sciences (NCATS)
This is a sample that favours compounds with a hit; in the whole collection about 18% have one here.
TDP1 cell noCPT – qHTS for Inhibitors of human tyrosyl-DNA phosphodiesterase 1 (TDP1): qHTS in cells in absence of CPT; 420,000 compounds, 15% hits; Potency, µM (titrated, usually from 46.2 µM), inactives show at the highest dose activity change, negative = growth inhibition, actives largely listed as inhibitors; AID 686978, 2013; DT40 Tdp1-/- hTDP1 cells, no CPT, ATP luminescence, 48 h; also: potency is read from the fitted curve at half-maximal effect; % is scaled to controls: 0 for no effect and ±100 for the full control effect; nearly all actives have a fitted effect of over 55% in size
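Seeded 400 DT40-hTDP1 cells/well (vehicle DMSO, no 20 nM CPT); pinned compounds; ≥48 hr at 37 °C; CellTiter-Glo luminescence as viability measure.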
HepG2 viability – qHTS for Inhibitors of TGF-b: Cytotox Counterscreen | HepG2 CAGA-GFP viability, ATP luminescence, 18 h | Potency, µM (highest dose often 46.1 µM), without a hit: top-dose activity change, negative = cytotoxicity, usual class: cytotoxic | 410,000 compounds, 0.76% hits; also: potency is read from the fitted curve at half-maximal effect
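CellTiter-Glo luminescence gave cytotoxicity after 18 hours at 37 degrees C. The cells were HepG2 CAGA-GFP in 1% FBS DMEM, stimulated with 500 pg/mL TGF-beta after compound addition. %Activity was normalised to no-cell wells (complete cell-killing) and DMSO (no toxicity), and curves were fitted and classified.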
TGFb SMAD3 inh – qHTS for Inhibitors of TGF-b | Potency, µM (series often up to 46.1 µM), for inactives: top-dose activity, negative = inhibition, usual class: inhibitors | AID 588855, 2011 | HepG2 CAGA-GFP TGF-b/SMAD3 reporter, GFP fluorescence, 18 h; TGF-beta stimulated, 500 pg/mL final | 410,000 compounds, 1.2% hits; also: potency is read from the fitted curve at half-maximal effect; % is scaled to controls: 0 for no effect and ±100 for the full control effect; nearly all actives have a fitted effect of over 65% in size
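Inhibition was scored as loss of TGF-beta-induced (500 pg/mL final, 18 hours, 37 degrees C) GFP in HEPG2 cells carrying a CAGA-GFP reporter, in DMEM with 1% FBS. Well GFP was summed per cell; Activity was normalised to unstimulated and stimulated DMSO wells, then concentration-response fitting.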
TDP1 block – qHTS Assay for Inhibitors of Tyrosyl-DNA Phosphodiesterase (TDP1). Tyrosyl-DNA phosphodiesterase 1 (Homo sapiens), Q9NUW8. AID 485290, 2010. Potency, µM (series often up to 130 µM), without a hit: at the highest dose activity change, negative = inhibition, hits mostly inhibitors. recombinant TDP1, AlphaScreen DNA substrate cleavage. 350,000 compounds, 0.28% hits; also: potency is read from the fitted curve at half-maximal effect; % is scaled to controls: 0 for no effect and ±100 for the full control effect; nearly all actives have a fitted effect of over 40% in size
Target sequence (Q9NUW8 whole entry, looked up): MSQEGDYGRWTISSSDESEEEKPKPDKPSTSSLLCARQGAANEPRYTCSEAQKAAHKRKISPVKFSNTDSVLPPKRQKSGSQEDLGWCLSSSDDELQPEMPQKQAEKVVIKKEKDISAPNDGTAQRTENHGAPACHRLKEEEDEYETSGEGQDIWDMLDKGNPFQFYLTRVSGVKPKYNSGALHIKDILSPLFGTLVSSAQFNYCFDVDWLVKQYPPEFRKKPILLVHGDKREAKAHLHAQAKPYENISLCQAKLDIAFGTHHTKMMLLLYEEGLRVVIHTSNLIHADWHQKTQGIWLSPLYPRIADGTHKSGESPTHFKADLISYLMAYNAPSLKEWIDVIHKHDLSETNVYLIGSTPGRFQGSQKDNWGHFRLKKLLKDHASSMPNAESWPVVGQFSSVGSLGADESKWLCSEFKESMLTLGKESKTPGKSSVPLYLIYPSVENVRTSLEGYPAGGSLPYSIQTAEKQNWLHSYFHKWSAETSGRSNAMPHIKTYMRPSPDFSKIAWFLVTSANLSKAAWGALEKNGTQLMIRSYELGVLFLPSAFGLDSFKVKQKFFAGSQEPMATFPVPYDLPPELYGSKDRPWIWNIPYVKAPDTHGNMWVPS
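Compounds were preincubated with Tdp1 (1 nM final) for 15 min at room temperature before substrate (15 nM final) started a 5 min reaction; beads (10 ug/ml final) were then added for 10 min before AlphaScreen detection.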
DT40 TDP1 CPT – qHTS for Inhibitors of human tyrosyl-DNA phosphodiesterase 1 (TDP1): qHTS in cells in presence of CPT; chicken DT40 Tdp1-/-;hTDP1 cells + 20 nM CPT, ATP luminescence, 48 h; Potency, µM (series often up to 46.2 µM), for the others: at the top dose activity change, negative = growth inhibition, hits mostly inhibitors; 420,000 compounds, 12% hits; AID 686979, 2013; also: potency is read from the fitted curve at half-maximal effect; % is scaled to controls: 0 for no effect and ±100 for the full control effect; nearly all actives have a fitted effect of over 55% in size
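Chicken DT40 Tdp1-/- cells stably complemented with human TDP1 were seeded at 400 cells/well in medium containing 20 nM camptothecin, exposed to pin-transferred compounds, and grown at 37 °C for at least 48 hr. Viability was read as ATP luminescence.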
IL1B secr inh – qHTS for Inhibitors of Inflammasome Signaling: IL-1-beta AlphaLISA Primary Screen. THP-1 LPS/ATP IL-1B secretion, AlphaLISA, 16 h; stronger effect = lower value. activity change, % at 57.5 µM. 360,000 compounds, 4.7% hits. AID 743279, 2014; in the data active = activity change below about -50%; inconclusive = mostly about -30% to -49%; also: % is scaled to controls: 0 for no effect and ±100 for the full control effect
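Secreted IL-1B measured by AlphaLISA bead assay after 16 h compound exposure of THP-1 cells; compounds (final up to 57.5 uM) added 1 h before LPS (250 ng/mL) and ATP (1.25 mM) stimulation; lower signal means less secretion.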
* = called active by the depositor; ? = inconclusive; · = not tested or not shown. Unless noted, calls follow the shape of the dose curve; as a rule, active = well fitted curve in the direction sought with a large enough effect; inconclusive = small, poorly fitted or top-dose-only effect, or another doubt; inactive = no such curve, though single readings can be large; an effect the other way counts as inactive or inconclusive.

SMILES	TDP1 cell noCPT	HepG2 viability	TGFb SMAD3 inh	TDP1 block	DT40 TDP1 CPT	IL1B secr inh
O=C(Nc1nc2c(s1)CCCC2)c1cc(-c2ccncc2)nc2ccccc12	16µM*	-15%	9%	5%	?	15
Cc1cccc(N2CCN(S(=O)(=O)c3ccc(-c4cc(C(F)(F)F)on4)s3)CC2)c1C	-14%	5%	0%	5%	5%	·
CCC(=O)Nc1sc2c(c1C(=O)Nc1cccc(C)c1)CCCC2	·	-27%	-18%	1%	·	·
Cc1cc2c(cc1C)N[C@]1(C[C@H]3CCCC(=O)N4CC[C@@H](C1)[C@@H]34)C(=Nc1ccccc1C)N2	?	11%	1%	·	?	·
CC(=O)Nc1ccc(S(=O)(=O)Nc2ccc(Cc3ccncc3)cc2)cc1	9.2µM*	-7%	-11%	4%	?	-5
NC(=O)C1(N2CCCCC2)CCN(Cc2ccc(F)cc2)CC1	-11%	-9%	-6%	-6%	-22%	8
CCOC(=O)c1ccc(NC(=O)c2c(NC(=O)CCC(=O)O)sc3c2CCCCC3)cc1	29µM*	4%	12%	7%	0%	-17
CC(=O)NC12CC3CC(C1)CC(C(=O)OCC(=O)c1cc(C)n(C)c1C)(C3)C2	?	-23%	3%	6%	16µM*	-3
COc1ccc(OC)c(/C=C/c2cc3ccccc3cn2)c1	5µM*	-22%	?	·	5µM*	·
CCc1ccc(N(CC(=O)NC2CCCC2)C(=O)CCC(=O)Nc2ccccn2)cc1	-13%	7%	0%	-3%	10%	19
CCC1C(=O)n2nc(-c3ccccc3)cc2N=C1C (stereo not drawn)	10µM*	-6%	3%	-1%	8.2µM*	25
Cc1ccc(NC(=O)C2CCCN2S(=O)(=O)c2cccc3nsnc23)c(Br)c1 (stereo not drawn)	21µM*	-19%	-12%	6%	?	·
N#Cc1ccccc1S(=O)(=O)N1CCN(c2nc(-c3cccs3)nc3ccccc23)CC1	7.9µM*	3%	7%	-2%	16µM*	·
COc1ccc(C(C(=O)NC(C)(C)C)N(C(=O)CCC(=O)Nc2cc(C)on2)c2cccc(F)c2)cc1 (stereo not drawn)	?	-18%	-16%	·	0%	-9
C=CCC1(/C=N/O)CCOC(C)(C)C1 (stereo not drawn)	-3%	-3%	-9%	·	0%	17
NNC(=S)NC1CCCCCCCCCCC1	8.2µM*	8.9µM*	10µM*	9%	?	0
COC(=O)[C@]12CCCCC=C1N(Cc1ccc3c(c1)OCO3)C(=O)[C@H](CC(=O)NCCc1ccccc1OC)C2	18µM*	·	·	·	23µM*	·
CCOc1ccc(CCNC(=O)c2cccc(-n3c(C)nc4cccnc43)c2C)cc1	15µM*	2%	0%	-3%	21µM*	·
Cc1ccc([C@H]2C[C@@H](n3cc(-c4ccc(F)cc4)nn3)[C@H](O)CN2C(=O)c2cccs2)cc1	15µM*	-20%	-11%	·	18µM*	-6
O=C(Nc1ccccc1N1CCCCC1)C1=COCCO1	12µM*	-22%	-12%	-4%	?	34
O=C(Nc1ccc2c(c1)nc1n2CCN(Cc2ccccc2)C1)NC1CCCCC1	21µM*	-23%	6%	4%	?	-12
COc1ccc(C2=Nn3c(nnc3-c3cccc(OC)c3OC)SC2)cc1OC	·	·	·	10%	·	·
Cc1ccc(C)n1-c1ccc(NC(=O)c2ccccc2)cc1	?	-9%	-1%	-3%	?	-53*
O=C(OCc1cccc(Cl)c1)c1cc([N+](=O)[O-])ccc1N1CCOCC1	?	-16%	-8%	3%	?	?
O=C(O)c1ccc(Cl)c(S(=O)(=O)Nc2ccc(OCc3ccccc3)cc2)c1	?	-9%	-2%	·	3%	22
SMILES	TDP1 cell noCPT	HepG2 viability	TGFb SMAD3 inh	TDP1 block	DT40 TDP1 CPT	IL1B secr inh
COC(=O)c1ccc(C)c(NC(=O)CSc2nnc3ccccn23)c1	10%	6%	10%	0%	-9%	-7
Cc1ccc(Cn2c(CCCO)nc3ccccc32)cc1	?	-1%	9%	·	?	8
COc1ccc(-c2c(C#Cc3ccsc3)c3cc(-c4ccc(C(N)=O)cc4)ccc3n2C)cc1	?	6%	-1%	0%	23µM*	-7
Cc1[nH]c2ccc(C(=O)N3CCC(C(N)=O)CC3)cc2c1C	5%	-2%	8%	0%	8%	-13
COc1cccc(C(=O)N(Cc2ccc(N(C)C)cc2)C2CCS(=O)(=O)C2)c1 (stereo not drawn)	5%	-6%	-8%	8%	-3%	-7
N#C/C(=C(/O)CSc1ccccn1)c1nc2ccccc2s1	?	-35%	-22%	9%	15µM*	0
Cc1ccccc1NC(=O)Cn1c(=O)n(CCCCCC(=O)NCc2ccccc2Cl)c(=O)c2sccc21	?	-5%	?	-1%	?	·
O=C(c1ccc(CSc2ccc(Cl)cc2)o1)N1CCOCC1	?	-17%	0%	·	?	-26
COc1ccc(N(CC(=O)N2CCN(Cc3ccccc3)CC2)S(C)(=O)=O)c(OC)c1	13µM*	-12%	-1%	·	?	0
CCCOc1cc(C)c(S(=O)(=O)NC2CC(C)(C)NC(C)(C)C2)cc1C	?	11µM*	?	3%	?	?
O=C(Cc1ccccc1)Nc1ccc(NC(=O)c2ccc(Br)cc2)cc1	-9%	20%	-3%	·	11%	5
Cc1cccc(C)c1OCC(=O)N[C@@H](Cc1ccccc1)[C@@H](O)C[C@H](Cc1ccccc1)NC(=O)[C@H](C(C)C)N1CCCNC1=O	19µM*	-8%	13µM*	·	7.9µM*	·
C/C(=N\NC(=O)C1(C)CC1(Br)Br)c1ccc(NC(=O)c2ccc(C)o2)cc1 (stereo not drawn)	18µM*	-10%	1%	5%	13µM*	51
